The nature of experiment [1]: qHTS assay to identify small molecule inhibitors of chordoma cells - UCH-2 (AID 1259356). Note: series mostly up to about 46 µM.
Experiment [2] deals with Parathyroid hormone/parathyroid hormone-related peptide receptor (Homo sapiens) (UniProt Q03431). Nature of the experiment: qHTS for PTHR1 Agonists: Optimization Screen against the NCGC LOPAC library (AID 1347079).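 Note: GloSensor cAMP luminescence in HEK-293 GP2 cells expressing human PTHR1 with IBMX.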 In a few lines:
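Signal increase flags agonism. GP2 cells, derived from HEK-293, express human PTHR1 and a GloSensor cAMP construct.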
In general terms: Quantitative high-throughput screening tests each substance at several concentrations.

Experiment [3] can be described thus: qHTS for Inhibitors of the Functional Ribonucleoprotein Complex (vRNP) of Lassa (LASV) Arenavirus: LASV Primary Screen - GLuc reporter signal (AID 1347082; calls by dose curve; tested in HEK293 reporter line; note: series mostly up to about 57 µM; nearly all actives have a fitted effect of over 60% in size).
Experiment [4] can be described thus: qHTS for Inhibitors of the Functional Ribonucleoprotein Complex (vRNP) of Lassa (LASV) Arenavirus: Viability assay - alamar blue signal for LASV Primary Screen (AID 1347083; calls by dose curve; tested in HEK293 reporter line; note: series mostly up to about 57 µM; nearly all actives have a fitted effect of over 80% in size).
Experiment [5] in a line: qHTS for Inhibitors of the Functional Ribonucleoprotein Complex (vRNP) of Lymphocytic Choriomeningitis Arenaviruses (LCMV): Viability assay - alamar blue signal for LCMV Primary Screen (AID 1347085; calls by dose curve; tested in HEK293 reporter line; note: series mostly up to about 57 µM; nearly all actives have a fitted effect of over 80% in size).
Experiment [6] has as its target Nucleoprotein (Lymphocytic choriomeningitis virus (strain Armstrong)) (UniProt P09992). Put plainly: qHTS for Inhibitors of the Functional Ribonucleoprotein Complex (vRNP) of Lymphocytic Choriomeningitis Arenaviruses (LCMV): LCMV Primary Screen - GLuc reporter signal (AID 1347086; calls by dose curve; note: series mostly up to about 57 µM; nearly all actives have a fitted effect of over 70% in size).
A short description of experiment [7]: P-glycoprotein substrates identified in KB-3-1 adenocarcinoma cell line, qHTS therapeutic library screen (AID 1346986). Note: nearly all actives have a fitted effect of over 60% in size. In a few lines: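 Using luminescence to quantify ATP, parental and P-gp-overexpressing KB cells were compared after 72 h compound titration. KB-8-5-11 was also run with the P-gp inhibitor tariquidar.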
A short description of experiment [8]: P-glycoprotein substrates identified in KB-8-5-11 adenocarcinoma cell line, qHTS therapeutic library screen (AID 1346987). Note: nearly all actives have a fitted effect of over 65% in size. Note: potency is the fitted concentration of half-maximal effect. In a few lines: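 Human cervical adenocarcinoma KB-8-5-11 cells, selected in colchicine to over-express P-gp and assayed without it, were exposed for 72 h to titrated compounds. An ATP-based luminescent viability signal gave AC50.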

Results filed as inconclusive are left out. Active and inactive are the calls of the source. Unless noted, calls come from the whole dose curve; as a rule, active = well fitted curve in the direction sought with a large enough effect; inconclusive = small, poorly fitted or top-dose-only effect, or another doubt; inactive = no such curve, though single readings can be large; an effect the other way counts as inactive or inconclusive.

Parathyroid hormone/parathyroid hormone-related peptide receptor (Homo sapiens), sequence (Q03431 whole entry, looked up): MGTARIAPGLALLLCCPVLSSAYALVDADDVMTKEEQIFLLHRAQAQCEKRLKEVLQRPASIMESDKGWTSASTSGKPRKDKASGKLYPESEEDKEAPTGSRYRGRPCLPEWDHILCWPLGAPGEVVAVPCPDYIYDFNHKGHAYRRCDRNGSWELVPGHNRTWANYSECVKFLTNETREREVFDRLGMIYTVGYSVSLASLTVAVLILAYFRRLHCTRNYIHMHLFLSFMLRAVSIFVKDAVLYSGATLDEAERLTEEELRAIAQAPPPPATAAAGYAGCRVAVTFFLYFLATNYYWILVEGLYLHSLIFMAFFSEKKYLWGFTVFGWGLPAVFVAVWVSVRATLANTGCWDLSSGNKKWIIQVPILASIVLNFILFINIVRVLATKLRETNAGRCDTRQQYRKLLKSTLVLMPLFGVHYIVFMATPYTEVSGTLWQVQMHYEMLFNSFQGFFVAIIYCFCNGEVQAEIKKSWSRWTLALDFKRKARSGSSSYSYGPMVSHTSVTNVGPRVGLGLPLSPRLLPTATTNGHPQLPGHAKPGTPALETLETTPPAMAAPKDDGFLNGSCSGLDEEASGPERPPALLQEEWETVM
Nucleoprotein (Lymphocytic choriomeningitis virus (strain Armstrong)), sequence (P09992 whole entry, looked up): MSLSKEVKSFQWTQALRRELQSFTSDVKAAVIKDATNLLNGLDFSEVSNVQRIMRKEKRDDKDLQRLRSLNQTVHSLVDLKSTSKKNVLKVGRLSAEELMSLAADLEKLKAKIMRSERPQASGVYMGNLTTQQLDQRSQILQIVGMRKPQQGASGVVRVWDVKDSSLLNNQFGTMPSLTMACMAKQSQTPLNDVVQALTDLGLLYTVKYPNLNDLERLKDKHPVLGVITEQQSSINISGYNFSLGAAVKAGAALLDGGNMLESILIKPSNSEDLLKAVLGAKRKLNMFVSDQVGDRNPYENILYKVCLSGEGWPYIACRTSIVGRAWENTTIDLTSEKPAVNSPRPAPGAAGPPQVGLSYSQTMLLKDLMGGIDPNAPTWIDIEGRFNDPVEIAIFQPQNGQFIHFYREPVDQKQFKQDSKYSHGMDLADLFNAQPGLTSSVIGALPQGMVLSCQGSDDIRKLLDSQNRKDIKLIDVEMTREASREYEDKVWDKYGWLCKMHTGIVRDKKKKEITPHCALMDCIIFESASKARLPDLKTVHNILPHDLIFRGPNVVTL

As for `O=c1c2ccccc2[se]n1-c1ccccc1`, the Potency entry in experiment [1], in experiment [2], in experiment [3], in experiment [4], in experiment [5] and in experiment [6] was “inactive” throughout.

Consider `COc1cc(CCNCc2ccccc2O)c(OC)cc1C#N`, for which, in experiment [7], the Potency result was “inactive”.

As to `COc1cc(C)[nH]c(=O)c1CNC(=O)c1c(C)n([C@H](C)C2CCOCC2)c2ccccc12`, the Potency entry in experiment [7] and in experiment [8] was “inactive” in each case.

`CCC1NC(=O)C2C(Cl)C(Cl)CN2C(=O)C(C(C)O)NC(=O)CC(c2ccccc2)NC(=O)C(CO)NC1=O` (centres undefined): the Potency entry in experiment [7] and in experiment [8] was “inactive” each time.

In the case of `COC1CC(=O)C23C(=O)NC(CC(C)C)C2C(C)=C(C)C(OO)C3/C=C(\C)CCC(O)C1O` (centres undefined), the Potency entry in experiment [7] and in experiment [8] was “inactive” in each case.

As for `CC1=CC2/C=C(\C)CCC(O)C3OC(C)(C)OC3CC(=O)OC23C(=O)NC(CC(C)C)C3C1C` (centres undefined), the Potency result in experiment [7] and in experiment [8] was “inactive” in each case.

As to `CC(=O)OC1CC(O)C2(C)C(CC(OC(C)=O)C3(C)C2CCC2(C)C(c4ccoc4)C(=O)C4OC423)C1(C)C` (centres undefined), the Potency result in experiment [8] was “inactive”.

With `CC1=C2C(=O)C3[C@@H](CC=C4C[C@@H](O)CC[C@@]43C)[C@@H]2CC[C@]12O[C@@H]1C[C@H](C)CN[C@H]1[C@H]2C` (some centres undefined), the Potency entry in experiment [7] and in experiment [8] was “inactive” each time.

Take `CN1C(=O)N(c2ccc(C#N)c(C(F)(F)F)c2)C(=O)[C@]1(CO)c1ccccc1`: the Potency entry in experiment [7] and in experiment [8] was “inactive” each time.

Regarding `COC(COC(N)=O)C1=C(N2CC2)C(=O)C(C)=C(N2CC2)C1=O` (centres undefined), the Potency in experiment [8] was 6.51 µM (active).

Regarding `CN1C(=O)c2ccccc2NC(=O)C1Cc1ccccc1` (centres undefined), the Potency entry in experiment [8] was “inactive”.

As to `COC1CC(O[C@H]2CC[C@@]3(C)C(=CCC4C3C(O)[C@@H](O)[C@]3(C)[C@@H](C(C)=O)CC[C@]43O)C2)OC(C)C1OC1CC(OC)C(OC2OC(C)C(O)C(O)C2O)C(C)O1` (some centres undefined), the outcome in experiment [7] and in experiment [8] was “inactive [at 9.29 µM]” each time.

(Values after PubChem BioAssay (NCATS).)
